According to PubChem BioAssay (NCATS):
Results filed as inconclusive are left out. Activity calls are given as the source filed them. Unless noted, calls come from the whole dose curve; as a rule, active = well fitted curve in the direction sought with a large enough effect; inconclusive = small, poorly fitted or top-dose-only effect, or another doubt; inactive = no such curve, though single readings can be large; an effect the other way counts as inactive or inconclusive.

molecular target: Cytochrome P450 3A4 (Homo sapiens) (UniProt P08684); experiment: qHTS Assay for Activators of Cytochrome P450 3A4 (AID 885); conditions: recombinant CYP3A4, Luciferin-PPXE luminescence, 60 min; series mostly up to 57.1 µM; note: nearly all actives have a fitted effect of over 65% in size
Sequence (P08684 whole entry, looked up): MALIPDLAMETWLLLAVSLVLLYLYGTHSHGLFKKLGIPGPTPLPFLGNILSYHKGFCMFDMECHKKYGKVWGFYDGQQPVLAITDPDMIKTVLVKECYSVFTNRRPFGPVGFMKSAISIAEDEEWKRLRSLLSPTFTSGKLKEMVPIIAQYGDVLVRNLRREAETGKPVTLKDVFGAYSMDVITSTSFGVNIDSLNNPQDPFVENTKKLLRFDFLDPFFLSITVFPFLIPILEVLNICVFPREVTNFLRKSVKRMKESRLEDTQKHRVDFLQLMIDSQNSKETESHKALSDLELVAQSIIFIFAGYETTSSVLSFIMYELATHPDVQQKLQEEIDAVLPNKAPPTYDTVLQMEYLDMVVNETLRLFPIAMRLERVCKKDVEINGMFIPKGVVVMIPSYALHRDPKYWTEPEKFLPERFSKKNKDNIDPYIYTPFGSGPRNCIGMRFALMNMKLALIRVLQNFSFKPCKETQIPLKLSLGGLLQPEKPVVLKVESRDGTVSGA
How it was run: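 Quantitative HTS format: compounds preincubated with 20nM human CYP3A4 and Luciferin-PPXE substrate at KM, reaction started by NADPH regeneration, stopped after 60 min, luciferase luminescence read 20 min later.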

Potency, inactive:
COc1ccccc1-c1nc(NCc2cccs2)c2ccccc2n1
CCNc1ncc2nc(-c3cccs3)c(=O)n(C[C@H]3CCCO3)c2n1
COc1ccccc1-c1nccc(NCc2cccnc2)n1
c1ccc(CNc2nc(-c3ccoc3)nc3ccccc23)cc1
c1csc(CNc2nc(-c3ccoc3)nc3ccccc23)c1
N#Cc1cccc(-c2nc(NCc3cccs3)c3ccccc3n2)c1
CN(Cc1ccco1)c1ncncc1-c1ccc2c(c1)OCO2
CN(Cc1ccco1)c1ncncc1-c1cccnc1
Cc1noc(C)c1-c1nc(N(C)C)c2ccccc2n1
CN(Cc1ccco1)c1nc(-c2ccc3c(c2)OCO3)nc2ccccc12
O=c1c(-c2cccs2)nc2cncnc2n1-c1ccccc1
CS(=O)(=O)Nc1cccc(-c2cc(NCc3ccccc3)ncn2)c1
COc1ccccc1-c1cncnc1NCc1ccccc1
COc1cccc(-c2nccc(NCc3cnc(C)cn3)n2)c1
COc1ccc(CNc2ncncc2-c2ccc(N(C)C)cc2)c(OC)c1
CN(C)C(=O)c1ccc(-c2ccc3ncnc(NCCN4CCOCC4)c3c2)cc1
COCCn1c(=O)c(-c2cccc(F)c2)nc2cncnc21
Cc1noc(C)c1-c1nccc(Nc2ccc(F)cc2)n1
COc1ccccc1-c1cc(Nc2ccn[nH]2)ncn1
Cc1cnc(CNc2nc(-c3ccccc3Cl)nc3ccccc23)cn1
CCNc1ncc2nc(-c3cccc(C#N)c3)c(=O)n(CCC#N)c2n1
c1ccc(CNc2ccnc(-c3cccnc3)n2)cc1
COc1ccccc1-c1nc(N(C)Cc2ccco2)c2ccccc2n1
COc1cccc(-c2cncnc2NCc2cccs2)c1
c1ccc(Nc2ncncc2-c2ccoc2)cc1
COc1ccccc1CNc1ccnc(-c2c(C)noc2C)n1
COc1ccc(CNc2ccnc(-c3cccnc3)n2)c(OC)c1

molecular target: Cytochrome P450 2D6 (Homo sapiens) (UniProt P10635); experiment: qHTS Assay for Inhibitors and Substrates of Cytochrome P450 2D6 (AID 891); conditions: recombinant CYP2D6, luciferin-ME EGE luminescence; series mostly up to 57.1 µM; note: potency is the fitted concentration of half-maximal effect; nearly all actives have a fitted effect of over 60% in size
Sequence (P10635 whole entry, looked up): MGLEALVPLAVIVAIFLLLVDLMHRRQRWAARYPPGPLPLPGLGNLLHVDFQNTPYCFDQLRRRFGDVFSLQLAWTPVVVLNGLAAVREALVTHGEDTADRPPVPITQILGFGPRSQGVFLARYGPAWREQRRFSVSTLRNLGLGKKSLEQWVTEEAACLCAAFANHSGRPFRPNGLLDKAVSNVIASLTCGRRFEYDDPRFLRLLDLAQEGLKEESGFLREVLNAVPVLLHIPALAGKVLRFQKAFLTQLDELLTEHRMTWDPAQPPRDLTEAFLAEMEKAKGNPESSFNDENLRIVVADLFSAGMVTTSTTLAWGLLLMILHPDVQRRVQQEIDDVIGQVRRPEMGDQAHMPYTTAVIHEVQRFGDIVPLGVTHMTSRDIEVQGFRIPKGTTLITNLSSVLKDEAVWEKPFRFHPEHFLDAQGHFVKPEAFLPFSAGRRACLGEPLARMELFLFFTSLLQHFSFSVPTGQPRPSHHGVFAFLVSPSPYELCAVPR
How it was run: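 Human CYP2D6 (5 nM) with 30 uM Luciferin-ME EGE (at Km) in 100 mM KPO4, compound preincubated 10 min, then NADPH regeneration system for 60 min at room temperature. Luciferin read by luminescence; normalized to 1.43 uM quinidine.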

Potency, active:
c1csc(CNc2nc(-c3ccoc3)nc3ccccc23)c1 3.98 µM
CN(Cc1ccco1)c1ncncc1-c1ccc2c(c1)OCO2 1.26 µM
CCNc1ncc2nc(-c3cccc(C#N)c3)c(=O)n(CCC#N)c2n1 0.0316 µM
c1ccc(CNc2ccnc(-c3cccnc3)n2)cc1 1.26 µM

molecular target: Cytochrome P450 2C19 (Homo sapiens) (UniProt P33261); experiment: qHTS Assay for Inhibitors and Substrates of Cytochrome P450 2C19 (AID 899); conditions: recombinant CYP2C19, luciferin-H EGE luminescence; series mostly up to 57.1 µM; note: potency is the fitted concentration of half-maximal effect; nearly all actives have a fitted effect of over 60% in size
Sequence (P33261 whole entry, looked up): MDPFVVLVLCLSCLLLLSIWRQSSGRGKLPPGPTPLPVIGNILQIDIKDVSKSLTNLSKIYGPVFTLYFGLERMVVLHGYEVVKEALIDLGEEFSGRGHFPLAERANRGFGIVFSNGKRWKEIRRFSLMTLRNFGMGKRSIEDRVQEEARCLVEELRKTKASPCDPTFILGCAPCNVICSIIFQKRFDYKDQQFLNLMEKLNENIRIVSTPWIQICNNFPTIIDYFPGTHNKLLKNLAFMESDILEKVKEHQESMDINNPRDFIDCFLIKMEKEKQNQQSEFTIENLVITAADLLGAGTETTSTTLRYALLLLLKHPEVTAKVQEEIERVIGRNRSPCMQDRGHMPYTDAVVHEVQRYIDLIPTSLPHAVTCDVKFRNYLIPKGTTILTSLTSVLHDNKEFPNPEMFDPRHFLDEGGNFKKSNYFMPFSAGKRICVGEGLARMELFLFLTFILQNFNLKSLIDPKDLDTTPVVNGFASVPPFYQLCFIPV
How it was run: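 Reactions contain 5nM enzyme, 10uM Luciferin-H EGE (KM) and 50mM KPO4; compound preincubates 10 min at 37C, NADPH regeneration starts turnover for 60 min. Luminescence after detection reagent gives activity.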

Potency, active:
COc1ccccc1-c1nccc(NCc2cccnc2)n1 3.98 µM
CN(Cc1ccco1)c1ncncc1-c1ccc2c(c1)OCO2 0.126 µM
CN(Cc1ccco1)c1nc(-c2ccc3c(c2)OCO3)nc2ccccc12 7.94 µM
COc1ccc(CNc2ncncc2-c2ccc(N(C)C)cc2)c(OC)c1 1.58 µM
Cc1noc(C)c1-c1nccc(Nc2ccc(F)cc2)n1 3.98 µM
COc1ccccc1-c1cc(Nc2ccn[nH]2)ncn1 6.31 µM
COc1ccccc1-c1cc(Nc2ccc(F)cc2)ncn1 7.94 µM
COc1cccc(-c2cncnc2NCc2cccs2)c1 0.631 µM

tested on: not listed separately; experiment: qHTS Assay for Identification of Small Molecule Agonists for Hypoxia Response Element Signaling Pathway (AID 914; active = well fitted activation curve with a large enough effect in the signal ratio, with a control signal flat, not every such curve was filed as active; the % refers to the signal ratio; note: % of control where 0% means no effect); conditions: ME-180 (cervical carcinoma) HRE-bla reporter, beta-lactamase ratio, CoCl2, 17 h; activation: stronger effect = higher value
How it was run: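 Cells were plated overnight, pin-dosed with compound in a titration series, co-stimulated with EC50 CoCl2 and incubated 17 hours at 37 degrees Celsius. CCF4 substrate was then loaded, and AC50 values came from the 460nm/530nm ratio.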

activation, inactive:
COc1ccccc1-c1nccc(NCc2cccnc2)n1 4.59%
CN(Cc1ccco1)c1ncncc1-c1ccc2c(c1)OCO2 4.7%
Cc1noc(C)c1-c1nccc(Nc2ccc(F)cc2)n1 21.5%

molecular target: Dual specificity protein kinase CLK4 (Homo sapiens) (UniProt Q9HAZ1); experiment: qHTS Assay for Inhibitors of CDC-like Kinase 4 (ADP-FP Assay) (AID 1795); conditions: Transcreener ADP fluorescence polarization; series mostly up to 50 µM; note: nearly all actives have a fitted effect of over 60% in size; note: potency is the fitted concentration of half-maximal effect
Sequence (Q9HAZ1 whole entry, looked up): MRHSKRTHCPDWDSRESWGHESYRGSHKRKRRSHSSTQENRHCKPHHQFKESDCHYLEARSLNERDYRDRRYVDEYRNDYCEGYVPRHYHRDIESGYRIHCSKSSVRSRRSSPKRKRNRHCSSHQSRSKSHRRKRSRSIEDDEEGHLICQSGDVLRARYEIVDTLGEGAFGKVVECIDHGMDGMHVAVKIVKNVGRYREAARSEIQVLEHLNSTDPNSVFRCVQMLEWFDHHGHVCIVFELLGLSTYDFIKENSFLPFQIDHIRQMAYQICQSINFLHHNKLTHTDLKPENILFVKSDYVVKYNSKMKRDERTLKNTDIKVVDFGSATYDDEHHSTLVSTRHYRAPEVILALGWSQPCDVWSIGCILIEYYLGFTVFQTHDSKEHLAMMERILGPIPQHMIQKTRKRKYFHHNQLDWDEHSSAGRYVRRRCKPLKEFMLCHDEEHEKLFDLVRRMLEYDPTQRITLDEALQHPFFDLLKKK
How it was run: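 Clk4 6.25 nM; RS peptide 100 uM; ATP 1 uM; 25 mM Tris pH 7.5, 10 mM MgCl2; 1 h reaction. ADP detected via antibody/orange tracer FP displacement; TG003 positive control.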

Potency, active:
COc1ccc(CNc2ncncc2-c2ccoc2)c(OC)c1 14.1 µM
c1csc(CNc2nc(-c3ccoc3)nc3ccccc23)c1 11.2 µM
c1ccc(Nc2ncncc2-c2ccoc2)cc1 5.62 µM

Potency, inactive:
COc1ccccc1-c1nc(NCc2cccs2)c2ccccc2n1
CCNc1ncc2nc(-c3cccs3)c(=O)n(C[C@H]3CCCO3)c2n1
COc1ccccc1-c1nccc(NCc2cccnc2)n1
CCNc1ncc2nc(C)c(=O)n(CCOC)c2n1
c1ccc(CNc2nc(-c3ccoc3)nc3ccccc23)cc1
N#Cc1cccc(-c2nc(NCc3cccs3)c3ccccc3n2)c1
CN(Cc1ccco1)c1ncncc1-c1ccc2c(c1)OCO2
CN(Cc1ccco1)c1ncncc1-c1cccnc1
Cc1noc(C)c1-c1nc(N(C)C)c2ccccc2n1
Cc1cnc(CNc2cc(-c3c(C)noc3C)ncn2)cn1
CN(Cc1ccco1)c1nc(-c2ccc3c(c2)OCO3)nc2ccccc12
N#Cc1cccc(-c2cncnc2NCCc2cnc[nH]2)c1
O=c1c(-c2cccs2)nc2cncnc2n1-c1ccccc1
COc1ccc(-c2nc3cnc(N4CCOCC4)nc3n(Cc3cccs3)c2=O)cc1
COc1ccc2[nH]cc(CCNc3cc(-c4c(C)noc4C)ncn3)c2c1
CS(=O)(=O)Nc1cccc(-c2cc(NCc3ccccc3)ncn2)c1
COc1ccccc1-c1cncnc1NCc1ccccc1
CCNc1ncc2nc(-c3cccs3)c(=O)n(-c3ccccc3)c2n1
COc1cccc(-c2nccc(NCc3cnc(C)cn3)n2)c1
COc1ccc(CNc2ncncc2-c2ccc(N(C)C)cc2)c(OC)c1
CN(C)C(=O)c1ccc(-c2ccc3ncnc(NCCN4CCOCC4)c3c2)cc1
COCCn1c(=O)c(-c2cccc(F)c2)nc2cncnc21
Cc1noc(C)c1-c1nccc(Nc2ccc(F)cc2)n1
COc1ccccc1-c1cc(Nc2ccn[nH]2)ncn1
Cc1cnc(CNc2nc(-c3ccccc3Cl)nc3ccccc23)cn1
CCNc1ncc2nc(-c3cccc(C#N)c3)c(=O)n(CCC#N)c2n1
c1ccc(CNc2ccnc(-c3cccnc3)n2)cc1
CN(C)C(=O)c1ccc(-c2cncnc2N(C)Cc2ccco2)cc1
COc1ccccc1-c1cc(Nc2ccc(F)cc2)ncn1
CN(C)c1nc(-c2ccccc2C(F)(F)F)nc2ccccc12
COc1ccccc1-c1nc(N(C)Cc2ccco2)c2ccccc2n1
COc1cccc(-c2cncnc2NCc2cccs2)c1
COc1ccccc1CNc1ccnc(-c2c(C)noc2C)n1
COCCn1c(=O)cnc2cnc(N(C)C)nc21
COc1ccc(CNc2ccnc(-c3cccnc3)n2)c(OC)c1
Cc1cnc(CNc2ncnc3ccc(-c4ccc(C(=O)N(C)C)cc4)cc23)cn1
COc1cccc(Cn2c(=O)cnc3cnc(Nc4ccccc4)nc32)c1
